# Source: ChEMBL document CHEMBL3988442, “University of Dundee, Small-Polar-MMV Screening Library” (2021)
# Biological target: AMP-activated protein kinase, AMPK (Homo sapiens) (UniProt P54646+O43741+P54619+Q9UGJ0+Q9Y478+Q13131+Q9UGI9)
# Test: AMP-dependent Kinase enzyme assay. An in vitro enzyme assay that detects ADP turnover that is directly proportional to AMPK activity. This uses naive AMPK that is activated during the assay with MK-8722
# Type: functional
# Parameters: scale not given: direction of the effect not stated beside the values
# Conditions: 30 µM
row,Structure (SMILES),Percent Effect
1,O=C(c1cccc2ccnn12)N1CCC[C@H]1CN1CCCC1,-0.374%
2,Cc1cc2n(n1)CC(CNCc1cc(C)on1)CN2 (stereo not given),-6.26%
3,Cc1nn2cccnc2c1C(=O)NCc1ccnc(OCC2CC2)c1,4.11%
4,O=c1cc(N2CCCCC2)cnn1Cc1noc(C2CCCO2)n1 (stereo not given),4.71%
5,CCc1ccc(N2CCC(NS(=O)(=O)N(CC)CC)CC2)cc1,1.78%
6,COc1cc(F)cc2sc(NC(=O)COCC3CCCO3)nc12 (stereo not given),1.22%
7,COC(=O)CSCc1noc(-c2ccc(C)cc2)n1,-5.29%
8,CCN1CCC(NC(=O)N(C)Cc2csc3ccccc23)CC1,-1.48%
9,CC(C)c1nc(C2CCCN2CCc2ccccn2)no1 (stereo not given),20.7%
10,CC(CCc1ncnn1Cc1cccc(Cl)c1)N1CCCC1 (stereo not given),7.16%
11,CC1(c2nccs2)CCN(C(=O)CCN2CCOCC2)CC1,10.7%
12,COc1ccc(CN2CC(n3cccn3)C2)cc1F,-6.94%
13,CC(CNC(=O)c1c[nH]nn1)Oc1ccc(Cl)cc1 (stereo not given),3.24%
14,CCN(CC)CCNCc1cc(O)c2cc(C)ccc2n1,0.484%
15,Cc1ccc(N2CC[C@@]3(O)CCN(S(C)(=O)=O)C[C@H]3C2)nn1,0.414%
16,CS(=O)(=O)CC1(CNc2cc(C#N)c3cc(Cl)ccc3n2)CC1,-0.595%
17,COCCN1CCN(Cc2cnc(C3(C)CCCCO3)nc2)CC1 (stereo not given),11.3%
18,Cc1n[nH]c(C)c1CNc1ccc(-c2nc(C3CC3)no2)cn1,-4.61%
19,O=C1NC(C(=O)NCc2cccnc2Oc2ccccc2F)CO1 (stereo not given),4.53%
20,CC(C)c1ccc(/C=C/CC(=O)NC2CCN(C(N)=O)CC2)cc1,-2.39%

row,Structure (SMILES),Percent Effect
1,Cc1nccn1-c1nccnc1C1CCCN(C2CCCC2)C1 (stereo not given),12.6%
2,COC(=O)c1cc2n(n1)CCN(C(=O)c1csc(CN(C)C)n1)C2,1.89%
3,Cc1ccc(CNS(=O)(=O)CCCC#N)cc1F,7.39%
4,O=C(NCc1nccs1)N1CCOC(c2ccccc2Cl)C1 (stereo not given),4.45%
5,O=S(=O)(c1cn[nH]c1)N1CCC(O)(CN2CCC(F)(F)CC2)C1 (stereo not given),9.16%
6,COC(=O)c1occc1Cn1cc(Br)cn1,-0.99%
7,CC(C)c1nc(C2CCCN2CCOCC2CC2)no1 (stereo not given),7.32%
8,CSCC(=O)N(C)Cc1noc(-c2ccccc2)n1,6.32%
9,CC(C)[C@@H]1CN(c2ccc(C(F)(F)F)cn2)C[C@H]1NS(C)(=O)=O,3.23%
10,C[C@@H]1CN(c2ccc(Cl)cn2)C[C@]1(C)O,-1.99%
11,Cn1ccnc1CN1CCCC1CCc1ccccc1 (stereo not given),-8.09%
12,CC(NC(=O)N1CCCN(CC(F)F)CC1)c1ccco1 (stereo not given),-1.66%
13,COc1cccc(CCC(=O)Nc2cnc3c(c2)c(C)nn3C)c1OC,5%
14,CCn1cc(CNCCNc2ncc(Cl)cc2Cl)cn1,4.84%
15,CC(C)[C@@H]1CN(C(=O)CN(C)Cc2ccccc2)C[C@H]1C(=O)O,2.94%
16,CCN1CCC(CC(=O)NCCc2nc(N)cc(O)n2)CC1,0.153%
17,CCN(Cc1ccncc1)C1CCN(c2ccccc2)C1=O (stereo not given),-7.01%
18,COc1ncccc1-c1cc(C(N)=O)ccn1,1.56%
19,CC(C)N(CCO)C(=O)c1cc(COc2ccc3c(c2)CCCC3)on1,-2.41%
20,CC(C)(CNc1cccc(Cl)c1)NC(=O)C1CCCN(CC(N)=O)C1 (stereo not given),40.1%
